Measurements reported in PubChem BioAssay AID493185 (National Center for Advancing Translational Sciences (NCATS), 2011).
A number with no mark means an inactive call. Calls of active or inactive are those of the source. The call rests on the fitted dose curve; in most records, active means well fitted activation curve with a large enough effect; inconclusive means small, poorly fitted or top-dose-only effect; inactive means no such curve, though single readings can be large or run the other way.

assay: Counterscreen for Identifying a Potential Treatment of Ataxia-Telangiectasia: Hit Validation; conditions: cell-free AlphaLISA/AlphaScreen artifact counterscreen, PBS only, no cells; series mostly up to 76.9 µM; activation: at the top concentration; on activation: 0% is about no effect
Procedure, shortened: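 Without cells, compounds at up to 76.7 uM final were combined with premixed anti-pKAP1/anti-KAP1 AlphaLISA bead reagents, protease inhibitors and lysis buffer; signal read after 6 hr at 25C to flag assay-platform artifacts.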
Potency means the concentration at half of the fitted maximal effect.

Row | SMILES | activation [%] | Potency
1 | COc1cccc(C(=O)NOCc2ccc(C)cc2)c1OC | 8.46 | 
2 | CCc1nnc2n1N=C(c1cccc([N+](=O)[O-])c1)CS2 | -16.9 | 
3 | Cc1cc(C)c2c(Cn3ccnc3)cc(=O)oc2c1 | 6.77 | 
4 | OC(COC(c1ccc(F)cc1)c1ccc(F)cc1)CN1CCCC1 (stereo not given) | 13.1 | 
5 | CC1(C)CC2(CCO1)OC(=O)CC2C(=O)Nc1c(Cl)cccc1Cl (stereo not given) | 7.38 | 
6 | COc1ccc(Oc2ncnc3c2oc2ccc(Br)cc23)cc1 | -9.23 | 
7 | CCOc1cccc(C(=O)Nc2ccccc2N2CCN(C(=O)C(C)C)CC2)c1 | 5.74 | 
8 | Cc1ccc(C(=O)Nc2sc3c(c2C(=O)O)CCCCC3)o1 | -5.74 | 
9 | CNC(=O)c1ccc(-c2sc3nc(N4CCOCC4)c4c(c3c2N)CC(C)(C)OC4)o1 |  | 46.3 µM (active)
10 | COc1ccc(-c2cc(C(F)(F)F)c(C#N)c(SCC(=O)O)n2)cc1OC | 24.6 | 
11 | Cc1ccc(C(=O)N/C(=C\c2ccco2)C(=O)NC2CCS(=O)(=O)C2)cc1 (stereo not given) | -5.26 | 
12 | CC1=C/C(=C\C=C(C#N)C#N)N(C)c2ccccc21 | 36.9 | 
13 | COc1ccc(-c2csc(-c3ccc(O)cc3)n2)cc1 | 4.1 | 
14 | CN(C)C(=O)CN(C)S(=O)(=O)c1ccc(Cl)cc1 | 9.02 | 
15 | COc1ccccc1NC(=O)C1CCCN(S(=O)(=O)c2ccc(-n3cnnn3)cc2)C1 (stereo not given) | -3.76 | 
16 | O=C(NC(=O)c1c(F)cccc1F)Nc1ccccc1SC(F)F | 9.02 | 
17 | CCc1ccc(NC(=O)CNCc2ccc(OC)c(OC)c2)cc1 | -3.28 | 
18 | Cc1nn(-c2ccccc2)c2nc(C(Cl)(Cl)Cl)[nH]c(=O)c12 | 6.56 | 
19 | O=C1C(Cl)=C(Nc2ccc3cn[nH]c3c2)C(=O)c2ccccc21 | -29.2 | 
20 | Cc1nn(CC(=O)N(C)Cc2ccc(F)cc2)c(C)c1[N+](=O)[O-] | 3.01 | 

Row | SMILES | activation [%] | Potency
21 | CC1CCCC(C)N1CCCNC(=O)Cn1ncc2c3ccccc3n(C)c2c1=O (stereo not given) | 12.8 | 
22 | CNC(=O)/C=C/c1cc(C(=O)c2ccc(Cl)cc2Cl)cn1C | -13.1 | 
23 | COc1ccc(N2CCN(C(=O)c3cc4cc(Cl)ccc4[nH]3)CC2)cc1 | 1.5 | 
24 | Oc1cccc(NC(=S)N=Nc2c(O)[nH]c3ccccc23)c1 | -13.1 | 
25 | CCc1ccc(NC(=O)N[C@H](C(=O)O)C(C)CC)cc1 (stereo not given in full) | -7.69 | 
26 | Cc1ccc2c(c1)sc(=NC(=O)C1CC1)n2C | 3.28 | 
27 | COc1cccc(/C=N/NC(=O)c2cc3cc([N+](=O)[O-])ccc3s2)c1O | -1.5 | 
28 | Cc1cc2c(c(=O)o1)C(CCC1CCCCC1)C(C#N)=C(N)O2 (stereo not given) | -17.7 | 
29 | COc1cc(CCC(C)NCc2ccccc2)ccc1O (stereo not given) | 3.76 | 
30 | Clc1cccc(Cl)c1CSc1nnc(-c2ccncc2)s1 | -5.74 | 
31 | CCN(CC)CCNC(=O)CCc1c(C)nc2c(c(C)nn2-c2ccc(C)cc2)c1C | 17.7 | 
32 | CC(C)Nc1nc(Oc2ccc(=O)n(-c3ccccc3)n2)nc(N(C)C)n1 | 4.51 | 
33 | COc1ccccc1S(=O)(=O)Nc1ccc(-c2nnc3n2CCCCC3)cc1 | -2.46 | 
34 | COc1ccc(NS(=O)(=O)c2ccc(N3CC(O)=C(c4ccccc4)C3=N)cc2)cc1 | -13.9 | 
35 | COc1cccc(CNC(=O)C(CC(C)C)NC(=O)c2ccccc2C)c1 (stereo not given) | 0 | 
36 | CC(C)(CN1CCN(c2ccccc2)CC1)NS(=O)(=O)c1ccccc1 | -7.38 | 
37 | CC(=O)Nc1ccc(NC2=C(Cl)C(=O)c3ccccc3C2=O)cc1 | -32.3 | 
38 | CC(C)C1CC(CCN)(c2ccccc2)CCO1 (stereo not given) | 1.5 | 
39 | CC(C)(C)n1nc2c(c1NC(=O)C1CC(=O)N(c3ccc(Cl)cc3)C1)CS(=O)(=O)C2 (stereo not given) | -0.82 | 
40 | O=C(c1ccc(F)cc1)c1ccc(N2CCCCC2)cc1 | 9.02 | 
